Reference: PubChem BioAssay (Tox21)
Several values for one entry are separate records, joined by “and”; a condition that tells them apart may be missing. Equal values may be shown once. Inconclusive results are not listed. Entries that show only a call come without a potency. Some structures have more than one record in an assay (separate samples or runs), and their calls can disagree. Activity calls are given as the source filed them. Unless noted, the call rests on the fitted dose curve; in most records, active means well fitted curve in the direction sought with a large enough effect in the repeat runs; inconclusive means weak or mixed curves; inactive means no such curve, though single readings can be large; an effect the other way counts as inactive or inconclusive.

What was measured:
[1] = qHTS assay to identify aromatase inhibitors - cell viability counter screen (AID 743084);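 further: cells stimulated with testosterone during compound exposure; nearly all actives have a fitted effect of over 55% in size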
[2] = molecular target: Aryl hydrocarbon receptor (Homo sapiens) (UniProt P35869); experiment: qHTS assay to identify small molecule that activate the aryl hydrocarbon receptor (AhR) signaling pathway (AID 743085); further: nearly all actives have a fitted effect of over 15% in size; further: potency means the concentration at half of the fitted maximal effect;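 on activation: HG2L7.5c1 human HepG2 liver cells with stably integrated DRE-driven firefly reporter; series mostly up to about 70 µM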
Procedure, shortened: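 Steps: seed HepG2-AhR-luc cells; allow 5 h at 37C; pin-transfer test compound or vehicle; incubate 24 h at 37C; add viability dye (30 min, 37C) and read fluorescence; add luciferase substrate (30 min, RT) and read luminescence.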

[3] = qHTS assay to identify small molecule that activate the aryl hydrocarbon receptor (AhR) signaling pathway - cell viability counter screen (AID 743086);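 further: HepG2 liver cells carrying the AhR DRE luciferase reporter; series mostly up to about 70 µM; nearly all actives have a fitted effect of over 45% in size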
Procedure, shortened: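 HepG2-AhR-luc (HG2L7.5c1) cells, 4000/well, were preincubated 5 h at 37C, exposed to compound in qHTS format for 24 hr at 37C, then given CellTiter-Fluor for 30 min; viability was read as fluorescence in the reporter wells.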

[4] = molecular target: Peroxisome proliferator-activated receptor gamma (Homo sapiens) (UniProt P37231); experiment: qHTS assay to identify small molecule agonists of the peroxisome proliferator-activated receptor gamma (PPARg) signaling pathway (AID 743094; active means well fitted activation curve with a large enough effect in the signal ratio in the repeat runs, not every such curve was filed as active; the % refers to the signal ratio)
Procedure, shortened: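 Following 5 h plating at 37C, PPARg-bla HEK293H cells receive compound or DMSO for 17 h; fluorescence intensity is recorded after LiveBLAzer B/G loading for 1 h at room temperature.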

[5] = molecular target: Peroxisome proliferator-activated receptor gamma (Homo sapiens) (UniProt P37231); experiment: qHTS assay to identify small molecule antagonists of the peroxisome proliferator-activated receptor gamma (PPARg) signaling pathway (AID 743191; calls by dose curve; further: series mostly up to about 63 µM; nearly all actives have a fitted effect of over 30% in size)
Procedure, shortened: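 GeneBLAzer PPARg UAS-bla HEK293H cells carrying a UAS-driven beta-lactamase reporter were plated at 3000 cells/well, preincubated 5 h at 37C, then given compound for 17 h at 37C; LiveBLAzer B/G FRET substrate was read after 1 h at room temperature.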

[6] = qHTS assay to identify small molecule antagonists of the peroxisome proliferator-activated receptor gamma (PPARg) signaling pathway - cell viability counter screen (AID 743194); further: nearly all actives have a fitted effect of over 55% in size
Procedure, shortened: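 PPARg-UAS-bla HEK293H cells were plated, rested 5 h at 37 C, then treated with compounds plus rosiglitazone (50 nM final) for 17 h at 37 C; viability was then read by CellTiter-Glo luminescence after 30 min at room temperature.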

[7] = qHTS assay for small molecule activators of the heat shock response signaling pathway - cell viability counter screen (AID 743209); further: nearly all actives have a fitted effect of over 50% in size
Procedure, shortened: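 Counter screen for cytotoxicity in HeLa HSE-bla reporter cells. Treatment was 5 h at 37 C; viability was detected by luminescent ATP assay (CellTiter-Glo) in the same wells as the beta-lactamase read.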

[8] = qHTS assay for small molecule activators of the heat shock response signaling pathway (AID 743210; active means well fitted activation curve with a large enough effect in the signal ratio in the repeat runs, with a control signal flat, not every such curve was filed as active; the % refers to the signal ratio; further: series mostly up to about 63 µM)
Procedure, shortened: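 HSE-bla HeLa cells (beta-lactamase reporter under heat shock response elements) were exposed to compounds for 5 h at 37 C, then loaded with LiveBLAzer B/G FRET substrate for 2.5 h at room temperature before fluorescence reading.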

[9] = qHTS assay to identify small molecule agonists of the peroxisome proliferator-activated receptor delta (PPARd) signaling pathway - cell viability counter screen (AID 743211); further: nearly all actives have a fitted effect of over 55% in size
Procedure, shortened: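 Viability of GeneBLAzer PPARd UAS-bla HEK293H cells was assessed after 17 h compound incubation at 37C, using CellTiter-Glo reagent added after the reporter read and luminescence recorded 30 min later.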

[10] = molecular target: Peroxisome proliferator-activated receptor delta (Homo sapiens) (UniProt Q03181); experiment: qHTS assay to identify small molecule agonists of the peroxisome proliferator-activated receptor delta (PPARd) signaling pathway (AID 743212; calls by dose curve)
Procedure, shortened: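 GeneBLAzer PPARd UAS-bla HEK293H cells (beta-lactamase reporter under UAS control), plated and rested 5 h at 37 C, then exposed to compounds in DMSO at 37 C; LiveBLAzer B/G FRET substrate added, 2 h room temperature, fluorescence read.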

[11] = qHTS assay to identify small molecule antagonists of the peroxisome proliferator-activated receptor delta (PPARd) signaling pathway - cell viability counter screen (AID 743213); further: nearly all actives have a fitted effect of over 50% in size
Procedure, shortened: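 Cytotoxicity counter screen: CellTiter-Glo luminescence read 30 min after addition, in the same wells as the reporter assay. There, PPARd UAS-bla HEK293H cells (3000/well) were treated 17 h at 37 C with compound and 300 nM L165041.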

[12] = molecular target: Bile acid receptor (Homo sapiens) (UniProt Q96RI1); experiment: qHTS assay to identify small molecule antagonists of the farnesoid-X-receptor (FXR) signaling pathway (AID 743217; active means well fitted inhibition curve with a large enough effect in the signal ratio in the repeat runs, not every such curve was filed as active; the % refers to the signal ratio)
Procedure, shortened: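 In this cell-based antagonist screen, inhibition of CDCA-driven (50 uM final) UAS-beta-lactamase expression in HEK 293T cells was measured by FRET fluorescence following 16 h compound exposure at 37 °C.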

[13] = qHTS assay to identify small molecule agonists of the farnesoid-X-receptor (FXR) signaling pathway - cell viability counter screen (AID 743218); further: nearly all actives have a fitted effect of over 45% in size
Procedure, shortened: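 After 16 h at 37 C with test compounds, FXR-bla HEK 293T cells were given LiveBLAzer B/G substrate for 2 h at RT and then CellTiter-Glo; luminescence was taken after 30 min.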

[14] = molecular target: Bile acid receptor (Homo sapiens) (UniProt Q96RI1); experiment: qHTS assay to identify small molecule agonists of the farnesoid-X-receptor (FXR) signaling pathway (AID 743220; active means well fitted activation curve with a large enough effect in the signal ratio in the repeat runs, not every such curve was filed as active; the % refers to the signal ratio)
Procedure, shortened: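 Beta-lactamase reporter under UAS control in GeneBLAzer FXR HEK 293T cells (5000/well) measured with LiveBLAzer FRET substrate after 2 h at room temperature. Compound exposure lasted 16 h at 37C.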

[15] = qHTS assay to identify small molecule antagonists of the farnesoid-X-receptor (FXR) signaling pathway - cell viability counter screen (AID 743221; active means well fitted cell-killing curve with a large enough effect in the repeat runs, not every such curve was filed as active; further: nearly all actives have a fitted effect of over 50% in size)
Procedure, shortened: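 Quantitative HTS of the Tox21 10K library run in parallel with the beta-lactamase reporter read. HEK 293T cells carrying a UAS-driven bla reporter got compound and 50 uM CDCA (final) for 16 h; ATP-based luminescence followed.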

[16] = molecular target: Vitamin D3 receptor (Homo sapiens) (UniProt P11473); experiment: qHTS assay to identify small molecule agonists of the vitamin D receptor (VDR) signaling pathway (AID 743222; calls by dose curve)
Procedure, shortened: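 VDR-bla cells were seeded, left 4 h, treated with compounds in DMSO for 16 h, incubated 2 h at RT with B/G FRET substrate, and read for fluorescence.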

[17] = molecular target: Vitamin D3 receptor (Homo sapiens) (UniProt P11473); experiment: qHTS assay to identify small molecule antagonists of the vitamin D receptor (VDR) signaling pathway (AID 743223; active means well fitted inhibition curve with a large enough effect in the signal ratio in the repeat runs, not every such curve was filed as active; the % refers to the signal ratio)
Procedure, shortened: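 Fluorescence from LiveBLAzer B/G FRET substrate, read after 2 h at room temperature, reflects beta-lactamase reporter activity in VDR-bla cells treated 16 h at 37C with compounds and agonist 1alpha,25-dihydroxyvitamin D3 (3 nM final).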

[18] = qHTS assay for small molecule agonists of the antioxidant response element (ARE) signaling pathway - cell viability counter screen (AID 743203; calls by dose curve; further: nearly all actives have a fitted effect of over 55% in size)
Procedure, shortened: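 Compounds in DMSO were pinned onto ARE-bla HepG2 cells plated 5 hrs earlier at 2,000 cells/well. Sixteen hours later at 37C/5% CO2, CellTiter-Glo was added and luminescence measured after 30 min at room temperature.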

[19] = molecular target: Peroxisome proliferator-activated receptor delta (Homo sapiens) (UniProt Q03181); experiment: qHTS assay to identify small molecule antagonists of the peroxisome proliferator-activated receptor delta (PPARd) signaling pathway (AID 743215; active means well fitted inhibition curve with a large enough effect in the signal ratio in the repeat runs, not every such curve was filed as active; the % refers to the signal ratio;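 further: cells stimulated with agonist L165041 at 300 nM final during compound exposure; series mostly up to about 62 µM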)
Procedure, shortened: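 With L165041 present at 300 nM final, compounds were incubated 17 h at 37 C on PPARd UAS-bla HEK293H cells. A FRET-based beta-lactamase substrate was then applied for 2 h at room temperature and fluorescence intensity recorded.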

[20] = qHTS assay for small molecule agonists of the antioxidant response element (ARE) signaling pathway (AID 743202; active means well fitted activation curve with a large enough effect in the signal ratio in the repeat runs, not every such curve was filed as active; the % refers to the signal ratio)
Procedure, shortened: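 Read-out: LiveBLAzer B/G FRET substrate fluorescence after 2 h at room temperature, following 16 h compound treatment at 37 C of HepG2 cells carrying an ARE-driven beta-lactamase reporter.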

Peroxisome proliferator-activated receptor gamma (Homo sapiens), sequence (P37231 whole entry, looked up): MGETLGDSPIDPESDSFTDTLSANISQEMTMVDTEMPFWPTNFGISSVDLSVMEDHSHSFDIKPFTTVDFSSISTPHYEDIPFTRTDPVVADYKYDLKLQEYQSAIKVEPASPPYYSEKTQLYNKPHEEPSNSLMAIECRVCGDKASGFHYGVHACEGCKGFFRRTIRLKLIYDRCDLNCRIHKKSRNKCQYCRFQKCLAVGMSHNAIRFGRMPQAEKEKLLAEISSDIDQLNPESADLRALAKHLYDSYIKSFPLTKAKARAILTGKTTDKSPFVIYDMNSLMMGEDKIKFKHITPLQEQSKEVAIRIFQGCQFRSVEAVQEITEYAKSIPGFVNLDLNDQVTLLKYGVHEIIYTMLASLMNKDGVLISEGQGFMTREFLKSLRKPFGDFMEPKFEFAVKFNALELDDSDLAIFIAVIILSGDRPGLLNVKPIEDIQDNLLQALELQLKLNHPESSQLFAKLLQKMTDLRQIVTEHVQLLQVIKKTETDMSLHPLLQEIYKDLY
Peroxisome proliferator-activated receptor delta (Homo sapiens), sequence (Q03181 whole entry, looked up): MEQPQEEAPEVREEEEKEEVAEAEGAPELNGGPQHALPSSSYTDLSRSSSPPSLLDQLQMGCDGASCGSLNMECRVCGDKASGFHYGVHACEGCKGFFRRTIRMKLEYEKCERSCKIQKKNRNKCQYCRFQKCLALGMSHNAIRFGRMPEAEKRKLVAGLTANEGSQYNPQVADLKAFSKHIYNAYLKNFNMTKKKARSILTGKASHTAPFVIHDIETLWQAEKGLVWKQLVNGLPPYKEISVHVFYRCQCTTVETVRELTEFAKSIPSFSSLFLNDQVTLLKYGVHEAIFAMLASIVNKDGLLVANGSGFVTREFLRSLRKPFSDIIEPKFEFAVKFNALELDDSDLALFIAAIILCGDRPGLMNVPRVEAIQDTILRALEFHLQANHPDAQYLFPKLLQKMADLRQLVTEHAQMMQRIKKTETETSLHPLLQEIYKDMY
Aryl hydrocarbon receptor (Homo sapiens), sequence (P35869 whole entry, looked up): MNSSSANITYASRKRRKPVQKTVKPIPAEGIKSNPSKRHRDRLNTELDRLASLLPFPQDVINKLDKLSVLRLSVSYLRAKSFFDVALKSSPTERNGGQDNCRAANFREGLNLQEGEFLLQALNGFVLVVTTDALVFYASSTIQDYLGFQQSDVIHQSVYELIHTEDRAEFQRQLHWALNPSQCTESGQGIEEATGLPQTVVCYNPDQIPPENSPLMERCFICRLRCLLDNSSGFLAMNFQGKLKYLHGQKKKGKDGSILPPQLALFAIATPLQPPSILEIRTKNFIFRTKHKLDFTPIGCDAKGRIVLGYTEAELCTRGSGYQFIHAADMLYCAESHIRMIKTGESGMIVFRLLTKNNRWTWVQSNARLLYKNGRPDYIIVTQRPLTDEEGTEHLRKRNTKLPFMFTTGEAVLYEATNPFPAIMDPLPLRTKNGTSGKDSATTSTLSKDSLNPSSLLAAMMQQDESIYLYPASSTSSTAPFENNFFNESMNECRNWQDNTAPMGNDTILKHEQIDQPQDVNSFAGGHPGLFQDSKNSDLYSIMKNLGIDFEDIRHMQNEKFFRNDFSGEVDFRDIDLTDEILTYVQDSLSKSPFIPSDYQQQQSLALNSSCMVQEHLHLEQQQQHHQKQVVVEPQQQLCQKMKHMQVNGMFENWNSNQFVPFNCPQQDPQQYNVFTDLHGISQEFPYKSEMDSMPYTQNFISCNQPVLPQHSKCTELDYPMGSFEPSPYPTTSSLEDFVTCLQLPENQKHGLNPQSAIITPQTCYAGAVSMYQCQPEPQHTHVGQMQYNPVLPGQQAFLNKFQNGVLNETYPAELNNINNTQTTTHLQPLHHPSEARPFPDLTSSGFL
Bile acid receptor (Homo sapiens), sequence (Q96RI1 whole entry, looked up): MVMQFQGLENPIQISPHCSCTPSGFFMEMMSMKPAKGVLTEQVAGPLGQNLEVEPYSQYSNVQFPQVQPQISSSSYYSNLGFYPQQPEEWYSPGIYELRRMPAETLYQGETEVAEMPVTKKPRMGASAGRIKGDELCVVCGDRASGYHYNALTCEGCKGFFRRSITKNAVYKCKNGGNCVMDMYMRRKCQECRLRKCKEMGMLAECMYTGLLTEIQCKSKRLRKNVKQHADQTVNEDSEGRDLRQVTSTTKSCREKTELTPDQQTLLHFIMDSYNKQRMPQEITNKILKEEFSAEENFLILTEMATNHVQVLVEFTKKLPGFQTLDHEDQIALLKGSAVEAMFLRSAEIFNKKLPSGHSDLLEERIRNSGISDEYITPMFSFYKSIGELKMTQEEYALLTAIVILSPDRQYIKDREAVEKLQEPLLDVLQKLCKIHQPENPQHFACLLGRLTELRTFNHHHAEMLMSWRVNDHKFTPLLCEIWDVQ
Vitamin D3 receptor (Homo sapiens), sequence (P11473 whole entry, looked up): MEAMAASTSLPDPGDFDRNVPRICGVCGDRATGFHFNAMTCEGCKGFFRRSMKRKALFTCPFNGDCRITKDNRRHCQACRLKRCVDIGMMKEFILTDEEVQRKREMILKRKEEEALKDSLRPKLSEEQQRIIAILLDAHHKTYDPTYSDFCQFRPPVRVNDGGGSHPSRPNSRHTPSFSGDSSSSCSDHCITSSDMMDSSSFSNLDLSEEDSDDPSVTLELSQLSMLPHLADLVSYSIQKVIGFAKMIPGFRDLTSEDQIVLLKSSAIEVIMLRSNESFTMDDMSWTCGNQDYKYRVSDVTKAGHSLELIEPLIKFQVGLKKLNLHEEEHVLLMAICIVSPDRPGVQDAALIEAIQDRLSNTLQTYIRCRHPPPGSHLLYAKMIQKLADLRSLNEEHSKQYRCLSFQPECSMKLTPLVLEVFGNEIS

| Structure (SMILES) | Potency [1] | Potency [2] | Potency [3] | outcome [4] | Potency [5] | outcome [6] | outcome [7] | outcome [8] | Potency [9] | outcome [10] | Potency [11] | outcome [12] | Potency [13] | outcome [14] | Potency [15] | outcome [16] | outcome [17] | Potency [18] | Potency [19] | Potency [20] |
| --- | --- | --- | --- | --- | --- | --- | --- | --- | --- | --- | --- | --- | --- | --- | --- | --- | --- | --- | --- | --- |
| CC(=O)N(CC(O)CO)c1c(I)c(C(=O)NCCO)c(I)c(C(=O)NCC(O)CO)c1I (stereo not drawn) | inactive | inactive | inactive | inactive | inactive | inactive | inactive | inactive | inactive | inactive | inactive | inactive | inactive | inactive | inactive | inactive | inactive | – | – | – |
| CC(C)NC(=O)NC(C)C | inactive | inactive | inactive | inactive | inactive | inactive | inactive | inactive | inactive | inactive | inactive | inactive | – | inactive | inactive | inactive | inactive | inactive | inactive | – |
| CC(C[N+](C)(C)C)OC(N)=O (stereo not drawn) | inactive | inactive | inactive | inactive | inactive | inactive | inactive | inactive | inactive | inactive | inactive | inactive | inactive | inactive | inactive | – | – | – | – | inactive |
| O=c1n(CCO)c(=O)n(CCO)c(=O)n1CCO | inactive | inactive | inactive | inactive | inactive | inactive | inactive | inactive | inactive | inactive | inactive | inactive | inactive | inactive | inactive | inactive | inactive | inactive | inactive | – |
| O=Cc1cccc([N+](=O)[O-])c1 | inactive | inactive | inactive | inactive | inactive | inactive | inactive | inactive | inactive | inactive | inactive | – | – | – | inactive | inactive | inactive | – | inactive | – |
| NS(=O)(=O)c1cc2c(cc1Cl)NC(C1CC3C=CC1C3)NS2(=O)=O (stereo not drawn) | inactive | inactive | inactive | inactive | – | inactive | inactive | inactive | inactive | inactive | inactive | – | inactive | – | inactive | inactive | inactive | inactive | inactive | inactive |
| Nc1ccc(S(=O)(=O)Nc2ccnn2-c2ccccc2)cc1 | inactive | inactive | inactive | inactive | inactive | inactive | inactive | inactive | inactive | – | inactive | inactive | inactive | inactive | inactive | inactive | inactive | – | – | inactive |
| O=C(O)CCCc1ccccc1 | inactive | inactive | inactive | inactive | inactive | inactive | inactive | inactive | inactive | – | inactive | – | inactive | – | inactive | inactive | inactive | inactive | – | – |
| CCCCCSCCCCC | inactive | inactive | inactive | inactive | – | inactive | inactive | inactive | inactive | inactive | inactive | inactive | inactive | inactive | inactive | – | – | inactive | inactive | inactive |
| c1ccc(CC2=NCCN2)cc1 | inactive | inactive | inactive | inactive | inactive | – | inactive | inactive | inactive | – | – | inactive | – | inactive | inactive | – | – | inactive | – | inactive |
| C=C(C)CS(=O)(=O)O | inactive | inactive | inactive | inactive | inactive | inactive | inactive | inactive | inactive | inactive | inactive | inactive | inactive | inactive | – | – | – | inactive | inactive | – |
| CC(=O)CC(C)(C)C1CCCCC1 | inactive | inactive | inactive | inactive | inactive | inactive | inactive | inactive | inactive | inactive | inactive | – | inactive | – | inactive | – | – | – | inactive | inactive |
| O=C(O)c1ccccc1OP(=O)(O)O | inactive | inactive | inactive | inactive | inactive | inactive | inactive | inactive | inactive | inactive | – | – | – | – | inactive | inactive | inactive | – | – | inactive |
| Nc1cc(=O)[nH]c(N)n1 | inactive | inactive | inactive | inactive | inactive | inactive | inactive | inactive | inactive | – | inactive | inactive | – | inactive | inactive | inactive | inactive | – | – | inactive |
| FC(F)OC(Cl)C(F)(F)F (stereo not drawn) | inactive | inactive | inactive | inactive | inactive | – | inactive | inactive | inactive | inactive | – | inactive | inactive | inactive | inactive | – | – | inactive | inactive | inactive |
| COC(=O)c1c(Cl)c(Cl)c(C(=O)OC)c(Cl)c1Cl | inactive | inactive and 48.6 µM (active) | inactive | inactive | inactive | inactive | inactive | inactive | inactive | inactive | inactive | inactive | inactive | inactive | inactive | inactive | – | inactive | inactive | – |
| CC(=O)OCC(CCn1cnc2cnc(N)nc21)COC(C)=O | inactive | inactive | inactive | inactive | inactive | inactive | inactive | – | inactive | inactive | inactive | – | – | – | inactive | inactive | inactive | – | – | inactive |
